Data from PubChem BioAssay AID430 (Sanford-Burnham Center for Chemical Genomics, 2006).
In all, about 63,000 compounds went through this assay and about 1,100 (1.7%) were called active. The sample holds actives, similar compounds and a random draw of the others, so the mix is not that of the screen. Results with a measured potency or affinity are listed apart. Unmarked numbers belong to inactive results. No stated cut-off is given here; in the data, active means cytotoxicity above about 50%; inactive means the rest.

Test: HPDE-C7 pancreatic duct cell viability loss – fluorescence, HTS (AID 430);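 further: cells exposed to compound for 48 hours before viability readout; 0% = vehicle and 100% = reference cytotoxic drug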
Conditions: HPDE-C7 pancreatic duct cells viability, at 10 µM, stronger effect = higher value

| SMILES | cytotoxicity |
| --- | --- |
| CCCCOc1ccc(S(=O)(=O)Nc2cccnc2)cc1 | -5.2% |
| N#Cc1c(/N=C/c2ccco2)oc(-c2ccccc2)c1-c1ccccc1 | 70% (active) |
| COC(=O)C1C(c2ccccc2)C(C(=O)N2CCOCC2)C1c1ccccc1 (stereo not drawn) | -2.2% |
| COc1ccc(-c2cnc(N)nc2-c2ccc(OC)cc2O)cc1 | -4% |
| Cc1ccc(C(=O)Nc2nc3ccccc3n2CCN2CCCC2)cc1 | 1.6% |
| CCCCN(CC)S(=O)(=O)c1ccc(C(=O)Nc2nnc(-c3cccs3)o2)cc1 | 49% |
| CN1CCN(C(=O)CSc2nc(-c3cccs3)ccc2C#N)CC1 | 15.3% |
| CCCCNC(=O)c1c(N)n(/N=C/c2cccnc2)c2nc3ccccc3nc12 | 4% |
| COc1ccccc1OCc1nc2c3c(-c4ccccc4)c(-c4ccccc4)oc3ncn2n1 | 7.7% |
| CCOC(=O)C1C2C=CC3(CN(c4cccc(Cl)c4)C(=O)C13)O2 (stereo not drawn) | -0.8% |
| Cc1ccc2c(C)nc(Nc3nc(CSc4nnnn4-c4ccccc4)cc(=O)[nH]3)nc2c1 | 51% (active) |
| C=CCn1c(SCC(=O)O)nnc1-c1cccc(Cl)c1 | 5.9% |
| CCN(CC)c1ccc(NC(=O)c2c(OC)cccc2OC)c(C)c1 | 0.4% |
| O=c1[nH]c(CSc2nc3ccccc3o2)nc2c1cnn2-c1ccccc1 | 0.3% |
| O=C(Nc1ccc(Cl)c(Cl)c1)N1CCSC1c1ccco1 (stereo not drawn) | 62.5% (active) |
| c1coc(CNc2nc3sc4c(c3c3ncnn23)CCCC4)c1 | -5.5% |
| C(=C\c1ccccc1)/CSc1nnc(-c2cnccn2)n1Cc1ccco1 | -10.9% |
| CCCCn1c(NC(=O)c2ccc(F)cc2)c(C#N)c2nc3ccccc3nc21 | 73.6% (active) |
| Cc1c(Cl)cccc1Nc1ccccc1C(=O)O | -3.4% |
| COc1ccc(C(=O)C(c2ccccc2)N2CCOCC2)cc1 (stereo not drawn) | -4.6% |
| COc1cccc(C2=Nn3c(nnc3-c3ccccc3O)SC2)c1 | -36.1% |
| COc1ccc(CNC(=O)CSc2nnc(-c3ccc(NC(C)=O)cc3)n2C)cc1 | -3.1% |
| COc1ccccc1Oc1cc(C#N)c(C#N)cc1-n1nnc2ccccc21 | -8.8% |
| O=C(CCn1c(=O)oc2ccccc21)N1CCCCCC1 | 10.9% |
| COC(=O)C1=C(C)N(c2cccc(Cl)c2)C(=O)C1 | -4.9% |
| COc1ccc(Cn2nnnc2CN2CCC(c3nc4ccccc4s3)CC2)cc1 | -9.8% |

| SMILES | cytotoxicity |
| --- | --- |
| Oc1ccc2ccccc2c1C=NC12CN3CCN(CN(C3)C1)C2 | 0.3% |
| CCOC(=O)C1=C(CSc2nc3c(cc2C#N)CCC3)OC(N)=C(C#N)C1c1ccccc1 (stereo not drawn) | 101% (active) |
| CC(C)c1nc(N2CCN(C(=O)c3ccco3)CC2)c2c3c(sc2n1)CCCC3 | -21.7% |
| Cc1noc(C)c1COC(=O)c1ccc2c(c1)OCCO2 | 4.3% |
| CCCc1cc(C(=O)Nc2sc(C(C)=O)c(C)c2C(=O)OCC)no1 | -5.5% |
| CNC(=O)/C(=N\O)c1ccccc1 | -14.1% |
| Cc1cc2cc(CNC(=O)c3ccc(Br)o3)ccc2n1C | -1.5% |
| OCCN1CCN(c2ncnc3c2sc2nc(N4CCOCC4)c4c(c23)CCC4)CC1 | 35.6% |
| Cc1cc(S(=O)(=O)N(Cc2ccc3c(c2)OCO3)CC2CCCO2)ccc1-n1cnnn1 (stereo not drawn) | -7.2% |
| Cc1ccc(-c2nn3c(C)nnc3s2)cc1NC(=O)c1ccc(OC(C)C)cc1 | -1% |
| COc1ccc(-c2nc(N)nc(C)c2Oc2ccccc2Br)c(O)c1 | 87.7% (active) |
| Cn1c(N)c(C(=O)CSc2nc3ccccc3n2-c2ccccc2)c(=O)n(C)c1=O | 106% (active) |
| Clc1ccc(SCCn2ccnc2)cc1 | -0.3% |
| O=C(Cc1ccc(Cl)cc1)Nc1ccc(N2CCN(C(=O)c3ccco3)CC2)c(Cl)c1 | 19.6% |
| COc1ccc(N2CCN(Cc3cc(=O)oc4ccc(Cl)cc34)CC2)cc1 | -1.8% |
| Cc1c(C(=O)OCC2CCCO2)[nH]c2c1C(=O)CC(c1ccc(N(C)C)cc1)C2 (stereo not drawn) | -4.3% |
| Cc1nc(Sc2nnnn2C)c2c3c(sc2n1)CCC3 | 76.2% (active) |
| CC1=C(C(=O)Nc2ccccn2)C(c2ccc(F)cc2)n2ncnc2N1 (stereo not drawn) | -6% |
| O=C(CSc1nnc(CNC(=O)c2cccs2)o1)NC1CCCCC1 | -2.7% |
| N#Cc1cn(Cc2ccccc2)c2ccccc12 | 6.7% |
| CCSc1ncnc2c(C#N)c3n(c12)CCCCC3 | -13.6% |
| CCOC(=O)c1c(C)oc2c1c(/C=N/c1ccccn1)c(O)c1ccccc12 | 1.4% |
| Cc1cc(NC(c2cccnc2)c2ccc3cccnc3c2O)no1 (stereo not drawn) | 9% |
| N#CCCn1c(-c2nonc2NC(=O)c2ccccc2Cl)nc2ccccc21 | 41.9% |
| CC(=O)Nc1ccc(C(=O)CSc2nc3ccccc3n2CC(=O)N2CCCC2)cc1 | 5% |
| CCOC(=O)/C=C1\NC(C)(C)Cc2cc(OC)c(O)cc21 | 1.4% |

| SMILES | cytotoxicity |
| --- | --- |
| O=C(O)C1CCCCC1C(=O)Nc1ccc2c(c1)CCC2 (stereo not drawn) | -13.4% |
| COc1ccc(C2=NOC(C(=O)N3CCOCC3)C2)cc1OC (stereo not drawn) | -3.2% |
| COC(=O)c1ccc(Sc2ccc(C)cc2)c(N)c1 | 9.4% |
| Cc1nnc(SCCn2c(N3CCN(C)CC3)nc3c2c(=O)[nH]c(=O)n3C)s1 | -9.1% |
| CCOc1cc(C#N)c(NC(=O)c2ccco2)cc1OCC | 12.6% |
| O=C(Nc1ccccc1Cl)N1CCN(c2ccc3nnc(-c4ccc(F)cc4)n3n2)CC1 | 17.7% |
| Cc1ccc(C2c3c(-c4ccccc4O)n[nH]c3C(=O)N2Cc2ccncc2)cc1 (stereo not drawn) | -3.9% |
| CCOC(=O)Cc1nnc(NC(=O)Nc2ccccc2)s1 | 5% |
| O=S(=O)(Nc1ccc2c(c1)nc1n2CCN(Cc2ccccc2)C1)c1ccccc1 | 2.6% |
| Cc1cc(N2C(=O)C(=O)/C(=C(/O)c3ccc(Cl)cc3)C2c2cccc(Br)c2)no1 (stereo not drawn) | 56.2% (active) |
| O=C(C1CC1)N1CCc2cc(Br)cc(S(=O)(=O)NCCN3CCOCC3)c21 | -14.7% |
| CC(=O)c1sc(NC(=O)C=C(C)C)nc1C | 1.3% |
| CCCOC(=O)c1ccc(OC(=O)c2ccco2)cc1 | -5.8% |
| COc1cccc(C2C3=C(N=C4SCC(=O)N42)c2ccccc2CC3)c1OC (stereo not drawn) | -2.4% |
| N#CC1=C(N)Oc2cc(N)ccc2C1C1CCCCC1 (stereo not drawn) | 22.2% |
| O=c1[nH]nnc2c1sc1nc(N3CCOCC3)c3c(c12)CCCC3 | 30.8% |
| CC(C)=C(C#N)c1nc2ccccc2s1 | -8.8% |
| O=C(CSC1=NCCS1)Nc1ccccc1F | -3.4% |
| CCOC(=O)c1[nH]c2c(c1C)C(=O)CC(c1ccc(OC)c(OC)c1)C2 (stereo not drawn) | -13.8% |
| Cc1nc2ccccc2nc1CSc1nncs1 | 3.3% |
| COc1cccc(OCC(O)CN2CCC(C)CC2)c1 (stereo not drawn) | 0.1% |
| COc1ccc(N2CCN(C(=O)c3ccc(-n4nc(C)cc4C)cc3)CC2)cc1 | -4.7% |
| CN(CCC#N)S(=O)(=O)c1ccc2c(c1)c(=O)n(C)c(=O)n2C | -12.5% |
| Cc1cc(NC(=O)CSc2nnc(-c3ccco3)n2Cc2ccco2)no1 | -9.5% |
| C=CCn1c(N)cc(=O)nc1SCC(=O)Nc1ccccc1 | -16% |
| O=C(Nc1nc2c(s1)CCc1ccccc1-2)c1ccco1 | 15.6% |

| SMILES | cytotoxicity |
| --- | --- |
| COc1ccc(NC2c3ccccc3C(=O)N2Cc2ccco2)cc1OC (stereo not drawn) | 17.8% |
| CCC(c1nnnn1Cc1cccs1)N1CCN(c2nc3ccccc3s2)CC1 (stereo not drawn) | -1.9% |
| CC(=O)O[C@@]12CO[C@@H]1C[C@H](O)[C@@]1(C)C(=O)[C@H](O)C3=C(C)[C@@H](OC(=O)[C@H](O)[C@@H](NC(=O)OC(C)(C)C)c4ccccc4)C[C@](O)([C@@H](OC(=O)c4ccccc4)[C@H]21)C3(C)C | 51.5% (active) |
| COc1cc(-c2nnc(COc3ccc4ccccc4c3)o2)cc(OC)c1OC | 34.6% |
| O=C(Nc1ccc(S(=O)(=O)N2CCCc3ccccc32)cc1)C1CCCO1 (stereo not drawn) | 3% |
| COc1ccc2[nH]c(=O)c(CN(Cc3ccco3)C(=O)c3ccccc3)cc2c1 | -8.8% |
| CC(=O)Nc1cccc(NC(=O)CSc2ncc(-c3ccc(Cl)cc3)n2Cc2ccco2)c1 | 64% (active) |
| Cc1ccc(C)c(NC(=O)CCn2nc(C)cc2C)c1 | -17.9% |
| CCOc1ccc(S(=O)(=O)N2Cc3ccccc3CC2C(=O)NCCCn2ccnc2)cc1 (stereo not drawn) | 1.9% |
| Cc1cc(C(=O)N2CC(C)CC(C)C2)n(-c2ccccc2)n1 (stereo not drawn) | -6.9% |
| CSc1nc2cc(F)c(F)cc2n1C | -9.5% |
| CCN1CCN(C(=O)C2CCN(Cc3nc(-c4cccc(Cl)c4)oc3C)CC2)CC1 | 9.2% |
| O=C(c1cccc(Cl)c1)N1CCN(c2ccccn2)CC1 | -14.9% |
| CCOCCCNS(=O)(=O)c1ccc2c(c1)CCN2C(=O)CC | -23.1% |
| CCC(C)Oc1cccc(OCCCCN2C(=O)NC(C)(C)C2=O)c1 (stereo not drawn) | 8.5% |
| CC1=CC(C)(C)N2C(=O)C3(C(C#N)=C(N)Oc4cc(O)ccc43)c3cccc1c32 (stereo not drawn) | 68.4% (active) |
| CSc1ccccc1NC(=O)c1cnc2scc(C)n2c1=O | -4.8% |
| Cc1cc(-c2ccccc2)nc(N2CCN(c3ccccn3)CC2)n1 | 11.2% |
| CC(=O)Nc1c(O)n(C)c2ccccc12 | -20.2% |
| CCCOc1ccc2nc(NC(=O)OC)[nH]c2c1 | 61.4% (active) |
| Cc1cc(C)c2[nH]c(=O)c(C(c3nnnn3C3CCCC3)N3CCOCC3)cc2c1 (stereo not drawn) | -7.3% |
| CCOCCCNC(=O)C(Cc1ccccc1)NC(=O)c1ccco1 (stereo not drawn) | -8.1% |
| Cn1c(Cn2nnc3ccccc32)nnc1SCC(=O)N1c2ccccc2Sc2ccccc21 | -9.1% |
| COc1ccc(OC)c(N/C(=N\c2nc(C)cc(C)n2)NC(=O)c2ccco2)c1 | -5.6% |
| COC(=O)CSC1=C(C#N)C(c2ccc(F)cc2)CC(=O)N1 (stereo not drawn) | 10.1% |
